This is an account of results in PubChem BioAssay (Tox21).

Unmarked numbers belong to inactive results. Results filed as inconclusive are left out. Activity calls are given as the source filed them. Unless noted, calls follow the shape of the dose curve; as a rule, active = well fitted curve in the direction sought with a large enough effect in the repeat runs; inconclusive = weak or mixed curves; inactive = no such curve, though single readings can be large; an effect the other way counts as inactive or inconclusive.

A short description of assay [1]: qHTS assay for small molecules that induce genotoxicity in human embryonic kidney cells expressing luciferase-tagged ATAD5 (AID 651632). Also: nearly all actives have a fitted effect of over 15% in size. A digest of the protocol: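 A rise in luciferase signal from ATAD5-tagged HEK293T cells marks genetic stress. Cells were exposed to compounds for 16 hr at 37C, 5% CO2, then luciferase was quantified after a 30 min room-temperature incubation with Amplite.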
In general terms: qHTS replaces the single test concentration by a dilution series.

Assay [2] in a line: qHTS assay for small molecule agonists of the p53 signaling pathway - cell viability (AID 651633; calls by dose curve; also: nearly all actives have a fitted effect of over 30% in size; also: potency is read from the fitted curve at half-maximal effect). A digest of the protocol: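 Viability counter-read: CellTiter-Glo luminescence (30 min, room temperature) in the same p53RE-bla plates. These plates had been exposed to compounds for 16 h at 37 C.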
Assay [3] is described as follows: qHTS assay for small molecule disruptors of the mitochondrial membrane potential - cell viability (AID 720634; calls by dose curve;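 also: human HepG2 liver cancer cells; series mostly up to about 83 µM; nearly all actives have a fitted effect of over 20% in size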). A digest of the protocol:
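Cytotoxicity was quantified from ATP content by CellTiter-Glo luminescence in the same wells as the MMP dye read-out. HepG2 (2,000 cells/well) were plated overnight and exposed to compounds for 1 hr at 37 C.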

The nature of assay [4]: qHTS assay to test for compound auto fluorescence at 535 nm (green) in HepG2 cells (AID 720675).
Assay [5] is described as follows: qHTS assay to test for compound auto fluorescence at 590 nm (red) in HEK293 cells (AID 720679). A digest of the protocol: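 HEK293 cells (2,000/well, 10% dialyzed FBS) attached 4-5 hr, then dosed with compound or DMSO and incubated overnight at 37C, 5% CO2. Red fluorescence read at 540/590 nm, Rose Bengal sodium as reference fluorophore.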
Assay [6] can be described thus: qHTS assay to test for compound auto fluorescence at 460 nm (blue) in HEK293 cell free culture (AID 720681). A digest of the protocol: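 Blue fluorescence (Ex 405/Em 460 nm, triamterene-equivalent) was read immediately after pin transfer of compound or DMSO into medium (DMEM, 10% FBS) without cells.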
Assay [7] in a line: qHTS assay to test for compound auto fluorescence at 535 nm (green) in HEK293 cell free culture (AID 720682). A digest of the protocol: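 Each library compound, or DMSO control, is added by pintool to medium alone, comprising DMEM and 10% FBS. Emission at 535 nm following 485 nm excitation is quantified against fluorescein.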
Assay [8] in a line: qHTS assay to test for compound auto fluorescence at 590 nm (red) in HepG2 cell free culture (AID 720684). A digest of the protocol:
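No cells present: MEM + 10% FBS only. Compound pinned in, red label read (540/590 nm). Activity = fluorescence equivalent to Rose Bengal sodium.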

A short description of assay [9]: qHTS assay to test for compound auto fluorescence at 460 nm (blue) in HepG2 cell free culture (AID 720685). A digest of the protocol:
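Cell-free plates of MEM plus 10% FBS received 23 nL compound or DMSO vehicle; blue-channel (405/460 nm) intensity scored against triamterene as reference fluorophore.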

Assay [10] in a line: qHTS assay to test for compound auto fluorescence at 535 nm (green) in HepG2 cell free culture (AID 720686).
The nature of assay [11]: qHTS assay to test for compound auto fluorescence at 460 nm (blue) in HepG2 cells (AID 720687). A digest of the protocol:
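Blue-channel autofluorescence (Ex/Em 405/460 nm, triamterene-equivalent) was measured after 1 hr compound exposure at 37 C, 5% CO2. Cells were HepG2, plated overnight at 37 C in MEM plus 10% FBS.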

The nature of assay [12]: qHTS assay to identify small molecule antagonists of the androgen receptor (AR) signaling pathway - cell viability counter screen (AID 743033; also: nearly all actives have a fitted effect of over 45% in size).
Assay [13] is described as follows: qHTS assay to identify small molecule antagonists of the androgen receptor (AR) signaling pathway using the MDA cell line - cell viability counter screen (AID 743041; also: nearly all actives have a fitted effect of over 45% in size). A digest of the protocol:
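Using the breast carcinoma line MDA-kb2 AR-luc, test chemicals were co-incubated with R1881 for 16 h; CellTiter-Fluor reagent, added at 15.5 h, provided a fluorescence measure of live cells.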

Assay [14] can be described thus: qHTS assay to identify small molecule antagonists of the estrogen receptor alpha (ER-alpha) signaling pathway - cell viability counter screen (AID 743074; calls by dose curve;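 also: HEK293 cells carrying ER-alpha-UAS-bla reporter stimulated with 17beta-estradiol; nearly all actives have a fitted effect of over 45% in size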).
Assay [15] can be described thus: qHTS assay to identify small molecule antagonists of the estrogen receptor alpha (ER-alpha) signaling pathway using the BG1 cell line - cell viability counter screen (AID 743081).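 Also: compound given together with 17beta-estradiol as the ER stimulus; nearly all actives have a fitted effect of over 45% in size.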 Also: potency is read from the fitted curve at half-maximal effect.
A further assay has as its target Aromatase (Homo sapiens) (UniProt P11511). Briefly: qHTS assay to identify aromatase inhibitors (AID 743083). Also: series mostly up to about 70 µM; nearly all actives have a fitted effect of over 55% in size.
A short description of assay [16]: qHTS assay to identify aromatase inhibitors - cell viability counter screen (AID 743084).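 Also: cells stimulated with testosterone during compound exposure; nearly all actives have a fitted effect of over 55% in size.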
Assay [17] deals with Aryl hydrocarbon receptor (Homo sapiens) (UniProt P35869). In words: qHTS assay to identify small molecule that activate the aryl hydrocarbon receptor (AhR) signaling pathway (AID 743085).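 Also: HG2L7.5c1 human HepG2 liver cells with stably integrated DRE-driven firefly reporter; series mostly up to about 70 µM; nearly all actives have a fitted effect of over 15% in size.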 A digest of the protocol: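 Stably transfected human liver carcinoma cells (HG2L7.5c1; 20 DRE-firefly luciferase) were incubated 5 h, dosed, and kept 24 h at 37C. Agonism was scored from increased luciferase luminescence.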

Assay [18] is described as follows: qHTS assay to identify small molecule phospholipidosis (PLD) inducers (AID 1259344; active = well fitted curve in the direction sought with a large enough effect; an effect the other way counts as inactive or inconclusive). A digest of the protocol:
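Accumulated phospholipid, stained red by LipidTOX during 24 h compound treatment of HepG2 cells at 37 C, is quantified from images as pit number and intensity, normalised per cell using Hoechst-stained nuclei.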

Assay [19] deals with Nuclear receptor subfamily 1 group I member 2 (Rattus norvegicus) (UniProt Q9R1A7). In words: Rat pregnane X receptor (rPXR) activation by small molecules, qHTS assay (AID 1346983). Also: nearly all actives have a fitted effect of over 20% in size. As to conditions: rPXR luciferase reporter cells, One-Glo luminescence, 24 h; max activation: active compounds read high. A digest of the protocol: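 Luminescent readout (One-Glo luciferase, 30 min room temperature) followed 24 hr compound treatment at 37 C of rPXR cells plated 2,000 per well and preincubated 5hr; qHTS format with compounds delivered in DMSO.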
% is scaled to controls: 0 for no effect and ±100 for the full control effect.

Sequence of Aryl hydrocarbon receptor (Homo sapiens) (P35869 whole entry, looked up): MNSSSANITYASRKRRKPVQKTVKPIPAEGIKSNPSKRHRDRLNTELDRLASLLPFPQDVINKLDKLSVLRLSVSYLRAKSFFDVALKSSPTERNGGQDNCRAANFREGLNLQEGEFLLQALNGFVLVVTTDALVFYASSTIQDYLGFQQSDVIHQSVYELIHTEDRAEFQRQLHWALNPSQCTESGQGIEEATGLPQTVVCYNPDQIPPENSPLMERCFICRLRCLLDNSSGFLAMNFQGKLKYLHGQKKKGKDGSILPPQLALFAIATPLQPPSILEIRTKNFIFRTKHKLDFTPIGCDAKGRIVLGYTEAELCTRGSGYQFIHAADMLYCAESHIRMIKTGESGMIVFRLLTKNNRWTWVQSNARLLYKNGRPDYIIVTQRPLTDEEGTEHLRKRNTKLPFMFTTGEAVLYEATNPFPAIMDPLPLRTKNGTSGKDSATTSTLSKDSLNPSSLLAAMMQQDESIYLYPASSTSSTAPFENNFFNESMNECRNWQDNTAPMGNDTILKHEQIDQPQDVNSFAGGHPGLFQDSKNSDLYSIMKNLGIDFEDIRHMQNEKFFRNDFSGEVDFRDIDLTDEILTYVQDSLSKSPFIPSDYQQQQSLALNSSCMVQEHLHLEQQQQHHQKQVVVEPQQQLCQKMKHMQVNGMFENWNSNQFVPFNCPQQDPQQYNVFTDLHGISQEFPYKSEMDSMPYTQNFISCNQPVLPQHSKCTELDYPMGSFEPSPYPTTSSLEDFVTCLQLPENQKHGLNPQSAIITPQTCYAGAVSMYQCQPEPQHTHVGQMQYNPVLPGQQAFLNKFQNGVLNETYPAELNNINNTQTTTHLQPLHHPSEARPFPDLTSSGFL
Sequence of Aromatase (Homo sapiens) (P11511 whole entry, looked up): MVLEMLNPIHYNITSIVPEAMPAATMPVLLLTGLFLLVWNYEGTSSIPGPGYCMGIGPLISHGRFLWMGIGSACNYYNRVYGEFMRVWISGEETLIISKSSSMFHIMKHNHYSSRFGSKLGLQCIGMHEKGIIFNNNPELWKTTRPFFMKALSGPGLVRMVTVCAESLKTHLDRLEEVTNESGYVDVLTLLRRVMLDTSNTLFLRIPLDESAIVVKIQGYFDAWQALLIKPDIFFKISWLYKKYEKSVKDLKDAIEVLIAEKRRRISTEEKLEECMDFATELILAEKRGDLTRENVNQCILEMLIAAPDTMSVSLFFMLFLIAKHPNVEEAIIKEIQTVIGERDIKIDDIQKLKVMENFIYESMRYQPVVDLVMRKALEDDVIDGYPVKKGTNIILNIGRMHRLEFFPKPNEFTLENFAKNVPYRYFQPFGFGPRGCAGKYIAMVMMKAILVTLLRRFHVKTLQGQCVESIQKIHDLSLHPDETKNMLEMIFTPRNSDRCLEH
Sequence of Nuclear receptor subfamily 1 group I member 2 (Rattus norvegicus) (Q9R1A7 whole entry, looked up): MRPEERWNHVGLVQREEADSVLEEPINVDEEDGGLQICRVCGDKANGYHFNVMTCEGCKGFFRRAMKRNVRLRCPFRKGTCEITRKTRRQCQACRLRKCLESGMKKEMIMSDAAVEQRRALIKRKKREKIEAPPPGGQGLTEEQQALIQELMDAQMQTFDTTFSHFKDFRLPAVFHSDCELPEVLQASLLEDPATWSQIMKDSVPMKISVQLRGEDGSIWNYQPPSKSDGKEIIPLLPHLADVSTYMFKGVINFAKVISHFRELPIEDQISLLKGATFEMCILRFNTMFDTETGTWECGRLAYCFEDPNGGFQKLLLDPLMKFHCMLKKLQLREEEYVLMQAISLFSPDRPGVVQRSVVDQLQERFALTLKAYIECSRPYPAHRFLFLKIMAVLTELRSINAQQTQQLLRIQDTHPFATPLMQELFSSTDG

Take `C=CCC1(C(C)CCC)C(=O)N=C(S)NC1=O` (configuration not stated): the Potency result in [1], in assay [2], in assay [3], in [4], in assay [6] and in assay [7] was “inactive” each time. The Potency entry in assay [9], in assay [10], in [11], in assay [12], in assay [13] and in [14] was “inactive” each time. Besides, the Potency entry (in assay [15]; in the assay with Aromatase (Homo sapiens); in assay [16]; in [17]; in assay [18]) was “inactive” in each case. For the same compound, the result in assay [5] and in [8] was inactive. The max activation in [19] is -2.22%.

On to `NCC(O)c1cccc(O)c1` (configuration not stated), for which the Potency result in [1], in assay [2], in assay [3], in assay [4], in assay [6] and in assay [7] was “inactive” each time. Moreover, the Potency result in assay [9], in [10], in assay [11], in assay [12], in assay [13] and in assay [14] was “inactive” throughout. For the same compound, the Potency result (in assay [15]; with Aromatase (Homo sapiens); in assay [16]; in assay [17]; in [18]) was “inactive” throughout. The compound was classed as inactive in assay [5] and in assay [8]. Besides, in assay [19], the max activation was -2.06%.

As to `C=CCN1CC[C@]23c4c5ccc(O)c4O[C@H]2[C@@H](O)C=C[C@H]3[C@H]1C5`, the Potency result in assay [1], in [2], in assay [3], in assay [4], in assay [6] and in [7] was “inactive” throughout. For the same compound, the Potency result in assay [9], in [10], in [11], in assay [13], in assay [14] and in assay [15] was “inactive” in each case. Further, the Potency entry (in the assay with Aromatase (Homo sapiens); in [16]; in [17]; in [18]) was “inactive” each time. For the same compound, the compound was classed as inactive in assay [5] and in [8]. For the same compound, in assay [19], the max activation is -1.77%.

As to `C=CC[C@]1(O)CC[C@H]2[C@@H]3CCC4=CCCC[C@@H]4[C@H]3CC[C@@]21C`, the Potency entry in [1], in assay [2], in assay [3], in [4], in assay [6] and in assay [7] was “inactive” in each case. For the same compound, the Potency entry in assay [9], in assay [10], in [11], in assay [12], in assay [13] and in [14] was “inactive” each time. For the same compound, the Potency result in assay [15], in assay [16], in [17] and in assay [18] was “inactive” in each case. Also, the outcome in assay [5] and in assay [8] was inactive. Moreover, in assay [19], the max activation is 1.23%.

As to `CN1CCCC(=C(c2cccs2)c2cccs2)C1`, the Potency entry in assay [1], in assay [2], in [3], in assay [4], in assay [6] and in assay [7] was “inactive” each time. The Potency result in assay [9], in assay [10], in assay [11], in assay [12], in assay [13] and in assay [14] was “inactive” throughout. Further, the Potency result (in assay [15]; in the assay with Aromatase (Homo sapiens); in [16]; in [17]; in [18]) was “inactive” throughout. Besides, the outcome in assay [5] and in assay [8] was inactive. Besides, in assay [19], the max activation was -1%.

Consider `O=C1CCO1`, for which the Potency entry in assay [1], in assay [2], in assay [3], in [4], in [6] and in assay [7] was “inactive” throughout. Besides, the Potency result in [9], in [10], in assay [11], in [12], in assay [13] and in [15] was “inactive” each time. Also, the Potency entry (with Aromatase (Homo sapiens); in [16]; in assay [17]; in [18]) was “inactive” each time. Further, the call in assay [5] and in assay [8] was inactive. Moreover, the max activation in [19] was -0.633%.

With `Oc1ccc2c3c1O[C@H]1[C@@H](O)CC[C@@]4(O)[C@@H](C2)N(CC2CCC2)CC[C@]314`, the Potency entry in assay [1], in assay [2], in assay [3], in assay [4], in assay [6] and in assay [7] was “inactive” throughout. The Potency result in [9], in assay [10], in assay [11], in assay [12], in assay [13] and in [14] was “inactive” throughout. The Potency result (in assay [15]; in the assay with Aromatase (Homo sapiens); in [16]; in [17]; in [18]) was “inactive” throughout. The outcome in [5] and in assay [8] was inactive. Besides, the max activation in assay [19] was -0.605%.

In the case of `CC1(C)S[C@@H]2[C@H](N)C(=O)N2[C@H]1C(=O)O`, the Potency entry in [1], in [2], in [3], in [4], in [6] and in assay [7] was “inactive” throughout. The Potency result in assay [9], in [10], in [11], in assay [12], in assay [13] and in assay [14] was “inactive” each time. Also, the Potency result (in assay [15]; with Aromatase (Homo sapiens); in assay [16]; in assay [17]; in assay [18]) was “inactive” in each case. Besides, the compound was classed as inactive in assay [5] and in [8]. In [19], the max activation is -2.48%.

`O=c1[nH]cc(N(CCCl)CCCl)c(=O)[nH]1`: the Potency result in assay [1], in assay [2], in assay [4], in assay [6], in assay [7] and in assay [9] was “inactive” throughout. The Potency entry (in assay [10]; in assay [11]; in [12]; in assay [13]; in [15]; in the assay with Aromatase (Homo sapiens)) was “inactive” in each case. Moreover, the Potency result in [16], in assay [17] and in [18] was “inactive” in each case. Moreover, the compound was called inactive in [5] and in assay [8]. The max activation in assay [19] was -3.28%.

On to `OC[C@@H](O)[C@H]1O[C@@H]2O[C@@H](C(Cl)(Cl)Cl)O[C@@H]2[C@H]1O`, for which the Potency result in assay [1], in assay [3], in assay [4], in assay [6], in assay [7] and in assay [9] was “inactive” throughout. Further, the Potency entry in assay [10], in assay [11], in assay [12], in assay [13], in assay [14] and in assay [15] was “inactive” throughout. Besides, the Potency entry (with Aromatase (Homo sapiens); in assay [16]; in assay [17]; in assay [18]) was “inactive” in each case. Also, the outcome in [5] and in assay [8] was inactive. In addition, the max activation in assay [19] is -2%.

With `O=[N+]([O-])c1cc(I)c(O)c(I)c1`, the Potency entry in [1], in assay [4], in assay [6], in [7], in [9] and in [10] was “inactive” in each case. Besides, the Potency entry (in [11]; in [12]; in assay [13]; with Aromatase (Homo sapiens); in assay [16]; in assay [17]) was “inactive” throughout. Also, the Potency result in assay [18] was “inactive”. Further, the values for the Potency in assay [2] and in [15] were 3.76 µM (active) and 10.6 µM (active), respectively. For the same compound, the result in assay [5] and in [8] was inactive. The max activation in assay [19] is -2.81%.
